Measured values from article PMC11006913.

Assays:
Experiment in all cases: PBM; 200 nM protein, PBS
Settings in all cases: dsDNA, one strand shown
HOXB4 [1] = biological target: HOXB4 (Homo sapiens, UniProt P17483 148-234)
SHOX [2] = biological target: SHOX (Homo sapiens, UniProt O15266 103-189)
HOXB4 [3] = biological target: HOXB4 (Homo sapiens, UniProt P17483 148-234, V174I)
ALX1 [4] = biological target: ALX1 (Homo sapiens, UniProt Q15699 118-204, L144V)
SHOX [5] = biological target: SHOX (Homo sapiens, UniProt O15266 103-189, R173C)
ALX1 [6] = biological target: ALX1 (Homo sapiens, UniProt Q15699 118-204, L144R)
ALX1 [7] = biological target: ALX1 (Homo sapiens, UniProt Q15699 118-204)
HESX1 [8] = biological target: HESX1 (Homo sapiens, UniProt Q9UBX0 95-180, R165K)
HESX1 [9] = biological target: HESX1 (Homo sapiens, UniProt Q9UBX0 95-180)
HESX1 [10] = biological target: HESX1 (Homo sapiens, UniProt Q9UBX0 95-180, P111T)
CRX [11] = biological target: CRX (Homo sapiens, UniProt O43186 26-111)
HOXA4 [12] = biological target: HOXA4 (Homo sapiens, UniProt Q00056 201-287, W262R)
HOXA2 [13] = biological target: HOXA2 (Homo sapiens, UniProt O43364 129-215, R185T)
HOXA4 [14] = biological target: HOXA4 (Homo sapiens, UniProt Q00056 201-287, R217L)
CRX [15] = biological target: CRX (Homo sapiens, UniProt O43186 26-111, E42D)
HOXA2 [16] = biological target: HOXA2 (Homo sapiens, UniProt O43364 129-215, R185K)
HOXA4 [17] = biological target: HOXA4 (Homo sapiens, UniProt Q00056 201-287)
VAX1 [18] = biological target: VAX1 (Homo sapiens, UniProt Q5SQQ9 86-172)
VAX1 [19] = biological target: VAX1 (Homo sapiens, UniProt Q5SQQ9 86-172, T142I)
HOXA2 [20] = biological target: HOXA2 (Homo sapiens, UniProt O43364 129-215, Y150S)
CRX [21] = biological target: CRX (Homo sapiens, UniProt O43186 26-111, R41L)
HOXA4 [22] = biological target: HOXA4 (Homo sapiens, UniProt Q00056 201-287, W262F)
HOXA2 [23] = biological target: HOXA2 (Homo sapiens, UniProt O43364 129-215)
VAX1 [24] = biological target: VAX1 (Homo sapiens, UniProt Q5SQQ9 86-172, K157R)
HESX1 [25] = biological target: HESX1 (Homo sapiens, UniProt Q9UBX0 95-180, R109Q)
HESX1 [26] = biological target: HESX1 (Homo sapiens, UniProt Q9UBX0 95-180, F115L)
PRRX1 = PRRX1 (Homo sapiens, UniProt P54821 80-166)
Sequence of PRRX1 (P54821 80-166): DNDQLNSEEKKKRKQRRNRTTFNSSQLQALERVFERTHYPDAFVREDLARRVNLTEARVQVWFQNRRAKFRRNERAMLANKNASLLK

Sequence of HESX1 (Homo sapiens, UniProt Q9UBX0 95-180, R165K) (Q9UBX0 95-180 R165K): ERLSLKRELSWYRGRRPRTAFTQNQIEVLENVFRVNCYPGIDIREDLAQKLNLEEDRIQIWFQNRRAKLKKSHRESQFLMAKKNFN
Sequence of HESX1 (Homo sapiens, UniProt Q9UBX0 95-180) (Q9UBX0 95-180): as the sequence (Q9UBX0 95-180 R165K) above, with K71R counted along it
Sequence of HESX1 (Homo sapiens, UniProt Q9UBX0 95-180, P111T) (Q9UBX0 95-180 P111T): as the sequence (Q9UBX0 95-180 R165K) above, with P17T, K71R counted along it
Sequence of HOXB4 (Homo sapiens, UniProt P17483 148-234, V174I) (P17483 148-234 V174I): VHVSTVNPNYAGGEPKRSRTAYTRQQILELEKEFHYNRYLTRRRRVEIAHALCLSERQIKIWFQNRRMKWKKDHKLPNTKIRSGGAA
Sequence of HOXB4 (Homo sapiens, UniProt P17483 148-234) (P17483 148-234): as the sequence (P17483 148-234 V174I) above, with I27V counted along it
Sequence of HESX1 (Homo sapiens, UniProt Q9UBX0 95-180, F115L) (Q9UBX0 95-180 F115L): as the sequence (Q9UBX0 95-180 R165K) above, with F21L, K71R counted along it
Sequence of HOXA2 (Homo sapiens, UniProt O43364 129-215, Y150S) (O43364 129-215 Y150S): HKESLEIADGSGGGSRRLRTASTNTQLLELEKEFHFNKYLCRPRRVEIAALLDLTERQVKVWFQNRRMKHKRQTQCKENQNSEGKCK
Sequence of HOXA2 (Homo sapiens, UniProt O43364 129-215) (O43364 129-215): as the sequence (O43364 129-215 Y150S) above, with S22Y counted along it
Sequence of ALX1 (Homo sapiens, UniProt Q15699 118-204) (Q15699 118-204): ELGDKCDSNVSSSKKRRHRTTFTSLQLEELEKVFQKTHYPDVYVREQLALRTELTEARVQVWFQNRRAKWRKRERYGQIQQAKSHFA
Sequence of VAX1 (Homo sapiens, UniProt Q5SQQ9 86-172) (Q5SQQ9 86-172): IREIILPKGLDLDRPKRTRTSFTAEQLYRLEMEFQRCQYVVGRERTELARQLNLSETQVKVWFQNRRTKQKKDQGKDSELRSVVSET
Sequence of VAX1 (Homo sapiens, UniProt Q5SQQ9 86-172, T142I) (Q5SQQ9 86-172 T142I): as the sequence (Q5SQQ9 86-172) above, with T57I counted along it
Sequence of CRX (Homo sapiens, UniProt O43186 26-111, R41L) (O43186 26-111 R41L): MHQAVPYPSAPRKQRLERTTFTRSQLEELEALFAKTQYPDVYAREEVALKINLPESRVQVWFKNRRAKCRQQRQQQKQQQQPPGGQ
Sequence of HOXA4 (Homo sapiens, UniProt Q00056 201-287, W262R) (Q00056 201-287 W262R): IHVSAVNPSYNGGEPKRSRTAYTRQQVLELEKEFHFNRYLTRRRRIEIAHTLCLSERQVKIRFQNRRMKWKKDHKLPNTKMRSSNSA
Sequence of CRX (Homo sapiens, UniProt O43186 26-111) (O43186 26-111): as the sequence (O43186 26-111 R41L) above, with L16R counted along it
Sequence of SHOX (Homo sapiens, UniProt O15266 103-189, R173C) (O15266 103-189 R173C): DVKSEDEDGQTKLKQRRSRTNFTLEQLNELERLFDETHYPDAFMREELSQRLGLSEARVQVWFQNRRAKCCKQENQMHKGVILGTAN
Sequence of HOXA4 (Homo sapiens, UniProt Q00056 201-287, W262F) (Q00056 201-287 W262F): as the sequence (Q00056 201-287 W262R) above, with R62F counted along it
Sequence of HOXA4 (Homo sapiens, UniProt Q00056 201-287) (Q00056 201-287): as the sequence (Q00056 201-287 W262R) above, with R62W counted along it
Sequence of HESX1 (Homo sapiens, UniProt Q9UBX0 95-180, R109Q) (Q9UBX0 95-180 R109Q): as the sequence (Q9UBX0 95-180 R165K) above, with R15Q, K71R counted along it
Sequence of HOXA4 (Homo sapiens, UniProt Q00056 201-287, R217L) (Q00056 201-287 R217L): as the sequence (Q00056 201-287 W262R) above, with R17L, R62W counted along it
Sequence of ALX1 (Homo sapiens, UniProt Q15699 118-204, L144V) (Q15699 118-204 L144V): as the sequence (Q15699 118-204) above, with L27V counted along it
Sequence of HOXA2 (Homo sapiens, UniProt O43364 129-215, R185K) (O43364 129-215 R185K): as the sequence (O43364 129-215 Y150S) above, with S22Y, R57K counted along it
Sequence of CRX (Homo sapiens, UniProt O43186 26-111, E42D) (O43186 26-111 E42D): as the sequence (O43186 26-111 R41L) above, with L16R, E17D counted along it
Sequence of SHOX (Homo sapiens, UniProt O15266 103-189) (O15266 103-189): as the sequence (O15266 103-189 R173C) above, with C71R counted along it
Sequence of VAX1 (Homo sapiens, UniProt Q5SQQ9 86-172, K157R) (Q5SQQ9 86-172 K157R): as the sequence (Q5SQQ9 86-172) above, with K72R counted along it
Sequence of HOXA2 (Homo sapiens, UniProt O43364 129-215, R185T) (O43364 129-215 R185T): as the sequence (O43364 129-215 Y150S) above, with S22Y, R57T counted along it
Sequence of ALX1 (Homo sapiens, UniProt Q15699 118-204, L144R) (Q15699 118-204 L144R): as the sequence (Q15699 118-204) above, with L27R counted along it

CGCAGGCG
binding signal (HOXB4 [1]): 7.74 upbm affinity estimate (log intensity, higher = more binding, comparable within an allelic series) | binding signal (SHOX [2]): 7.28 upbm affinity estimate (log intensity, higher = more binding, comparable within an allelic series) | binding signal (HOXB4 [3]): 7.65 upbm affinity estimate (log intensity, higher = more binding, comparable within an allelic series) | binding signal (ALX1 [4]): 6.44 upbm affinity estimate (log intensity, higher = more binding, comparable within an allelic series) | binding signal (SHOX [5]): 7.07 upbm affinity estimate (log intensity, higher = more binding, comparable within an allelic series) | binding signal (ALX1 [6]): 6.71 upbm affinity estimate (log intensity, higher = more binding, comparable within an allelic series) | binding signal (ALX1 [7]): 6.49 upbm affinity estimate (log intensity, higher = more binding, comparable within an allelic series)

TATTGCCA
binding signal (HESX1 [8]): 7.79 upbm affinity estimate (log intensity, higher = more binding, comparable within an allelic series) | binding signal (HESX1 [9]): 7.9 upbm affinity estimate (log intensity, higher = more binding, comparable within an allelic series) | binding signal (HESX1 [10]): 7.47 upbm affinity estimate (log intensity, higher = more binding, comparable within an allelic series)

AATCATTA
binding signal (HOXB4 [1]): 13.2 upbm affinity estimate (log intensity, higher = more binding, comparable within an allelic series) | binding signal (CRX [11]): 10.5 upbm affinity estimate (log intensity, higher = more binding, comparable within an allelic series) | binding signal (HOXA4 [12]): 10.7 upbm affinity estimate (log intensity, higher = more binding, comparable within an allelic series) | binding signal (HOXA2 [13]): 12.4 upbm affinity estimate (log intensity, higher = more binding, comparable within an allelic series) | binding signal (HOXA4 [14]): 12.3 upbm affinity estimate (log intensity, higher = more binding, comparable within an allelic series) | binding signal (HOXB4 [3]): 13.8 upbm affinity estimate (log intensity, higher = more binding, comparable within an allelic series) | binding signal (CRX [15]): 10.3 upbm affinity estimate (log intensity, higher = more binding, comparable within an allelic series) | binding signal (HOXA2 [16]): 13.2 upbm affinity estimate (log intensity, higher = more binding, comparable within an allelic series) | binding signal (HOXA4 [17]): 13.9 upbm affinity estimate (log intensity, higher = more binding, comparable within an allelic series) | binding signal (VAX1 [18]): 12.7 upbm affinity estimate (log intensity, higher = more binding, comparable within an allelic series) | binding signal (VAX1 [19]): 12.6 upbm affinity estimate (log intensity, higher = more binding, comparable within an allelic series) | binding signal (HOXA2 [20]): 10.8 upbm affinity estimate (log intensity, higher = more binding, comparable within an allelic series) | binding signal (CRX [21]): 9.82 upbm affinity estimate (log intensity, higher = more binding, comparable within an allelic series) | binding signal (HOXA4 [22]): 11.6 upbm affinity estimate (log intensity, higher = more binding, comparable within an allelic series) | binding signal (HOXA2 [23]): 12.1 upbm affinity estimate (log intensity, higher = more binding, comparable within an allelic series) | binding signal (VAX1 [24]): 12.4 upbm affinity estimate (log intensity, higher = more binding, comparable within an allelic series)

TATCAATA
binding signal (HESX1 [8]): 7.76 upbm affinity estimate (log intensity, higher = more binding, comparable within an allelic series) | binding signal (HESX1 [9]): 7.98 upbm affinity estimate (log intensity, higher = more binding, comparable within an allelic series) | binding signal (HESX1 [25]): 7.49 upbm affinity estimate (log intensity, higher = more binding, comparable within an allelic series) | binding signal (HESX1 [10]): 7.63 upbm affinity estimate (log intensity, higher = more binding, comparable within an allelic series) | binding signal (HESX1 [26]): 7.36 upbm affinity estimate (log intensity, higher = more binding, comparable within an allelic series) | binding signal (PRRX1): 11.7 upbm affinity estimate (log intensity, higher = more binding, comparable within an allelic series)

AATAGTGT
binding signal (HESX1 [8]): 7.52 upbm affinity estimate (log intensity, higher = more binding, comparable within an allelic series) | binding signal (HESX1 [9]): 7.75 upbm affinity estimate (log intensity, higher = more binding, comparable within an allelic series) | binding signal (HESX1 [10]): 7.31 upbm affinity estimate (log intensity, higher = more binding, comparable within an allelic series)
